As usually defined, the inhibition is the change of the read-out against control, counted positive when it falls.

Results filed as inconclusive are left out. Activity calls are given as the source filed them.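 How the source made its calls, unless noted: active means efflux inhibition above 0.42, the validation set average plus 4 SD; inconclusive means no clear call, values can overlap the other calls; inactive means the rest.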

Assay [1] in a line: yeast TOR pathway RPL19A-GFP modulators, primary screen, cell-based, S. cerevisiae, multiplex flow cytometry (AID 1862; in the data active means percent of DMSO control GFP below about 86%;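 further: lower values mimic rapamycin by blocking the RPL19A rise seen in DMSO cells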). Particulars: S. cerevisiae RPL19A-GFP strain, flow cytometry fluorescence, 3 h; at 10 µM; stronger effect = lower value. (In general: In flow cytometry, cells or beads pass a laser one at a time.)
Assay [2] in a line: modulators of MEP2-GFP levels in yeast, primary screen, S. cerevisiae, multiplex flow cytometry (AID 1867;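 active means GFP response, as percent of the DMSO control, above the screen-wide mean plus 3 SD, about 139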;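 further: median GFP channel fluorescence of barcode-gated MEP2-GFP cells measured by flow cytometry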). Particulars: S. cerevisiae MEP2-GFP strain, 3 h, at 10 µM, stronger effect = higher value, 100% means same as DMSO wells.
Assay [3] can be described thus: modulators of CIT2-GFP expression in yeast, primary screen, S. cerevisiae, GFP fusion, multiplex flow cytometry (AID 1870;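 active means percent response above a set limit, the screen-wide mean plus 3 SD, cut at about 130% in these data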;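 further: barcoded CIT2-GFP strain pooled with four other GFP strains with rapamycin as positive control; median GFP fluorescence per well over plate mean of DMSO wells so 100% = DMSO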). The note with it: 3 h, at 10 µM, stronger effect = higher value.
Assay [4] in a line: modulators of LAP4-GFP expression in yeast, primary screen, S. cerevisiae, multiplex flow cytometry (AID 1873;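 active means GFP signal, as percent of the solvent control, above the screen mean plus 3 SD, about 149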). The note with it: 3 h, at 10 µM, stronger effect = higher value.
Assay [5] can be described thus: modulators of AGP1-GFP expression in yeast TOR pathway, primary screen, cell-based, multiplex flow cytometry, S. cerevisiae (AID 1887;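 active means GFP signal above the screen-wide mean plus 3 SD, that is over about 124.5% of the solvent control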;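 further: AGP1-GFP fusion strain of S. cerevisiae within a five-strain barcoded multiplex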). Particulars: 3 h, at 10 µM, stronger effect = higher value.
Assay [6] in a line: inhibitors of CD8+ T cell-vesicle binding, pilot screen, LFA-1/ICAM-1 modulator project, MLPCN validation set, flow cytometry (AID 2523;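 active means response below a set limit, under 55% cells CD8-positive and vesicle-bound, and CD8 cells' 90th-percentile brightness under 279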;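 on vesicle binding response: mean PE anti-B7-1 fluorescence of CD8+ cells relative to row control; 100% = QL9-loaded vesicles with DMSO vehicle in the same plate row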). The note with it: 2C mouse CD8+ T cells, at 7 µM, stronger effect = lower value; double positive events: measured here: CD8+/vesicle+ event percentage.
The target of assay [7] is Integrin beta-1 (Homo sapiens) + Integrin alpha-4 (Homo sapiens) (UniProt P13612+P05556). Kind of assay: inhibition of HUTS-21 binding to VLA-4, pilot screen, VLA-4 allosteric modulator project, U937 cells, HUTS-21 mAb, flow cytometry, validation set (AID 2674;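 active means inhibition above 50%, about 3 SD of the validation set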;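 further: antibody binding induced by the VLA-4 ligand LDV present at three times its Kd; 0% = LDV ligand with antibody and no compound and 100% = antibody without LDV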). Particulars: HUTS-21 LIBS mAb binding, at 6.7 µM, stronger effect = higher value, binding induced by LDV ligand.
Sequence of Integrin beta-1 (Homo sapiens) + Integrin alpha-4 (Homo sapiens) (P05556 whole entry, looked up): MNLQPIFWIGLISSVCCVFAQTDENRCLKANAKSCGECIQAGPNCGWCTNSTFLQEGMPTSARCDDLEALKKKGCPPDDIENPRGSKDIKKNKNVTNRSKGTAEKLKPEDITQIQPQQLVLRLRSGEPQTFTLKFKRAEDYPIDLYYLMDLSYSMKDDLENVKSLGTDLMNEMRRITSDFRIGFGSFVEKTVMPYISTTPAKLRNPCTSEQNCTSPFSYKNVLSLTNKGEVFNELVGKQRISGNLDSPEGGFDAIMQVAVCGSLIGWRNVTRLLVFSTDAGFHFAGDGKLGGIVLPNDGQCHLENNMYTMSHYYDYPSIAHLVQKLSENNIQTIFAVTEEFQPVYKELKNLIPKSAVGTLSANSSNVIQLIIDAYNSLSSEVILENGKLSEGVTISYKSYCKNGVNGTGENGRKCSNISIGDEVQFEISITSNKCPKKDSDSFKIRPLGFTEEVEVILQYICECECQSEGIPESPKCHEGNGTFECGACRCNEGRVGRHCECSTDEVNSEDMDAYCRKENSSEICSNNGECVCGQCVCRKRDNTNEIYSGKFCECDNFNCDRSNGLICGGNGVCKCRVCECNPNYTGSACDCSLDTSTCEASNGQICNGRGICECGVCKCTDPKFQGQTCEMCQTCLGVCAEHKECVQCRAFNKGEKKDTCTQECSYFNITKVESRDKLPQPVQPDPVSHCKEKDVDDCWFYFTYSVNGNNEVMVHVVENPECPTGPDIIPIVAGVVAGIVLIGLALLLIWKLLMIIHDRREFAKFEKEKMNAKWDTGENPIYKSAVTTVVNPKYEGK
Sequence of Integrin beta-1 (Homo sapiens) + Integrin alpha-4 (Homo sapiens) (P13612 whole entry, looked up): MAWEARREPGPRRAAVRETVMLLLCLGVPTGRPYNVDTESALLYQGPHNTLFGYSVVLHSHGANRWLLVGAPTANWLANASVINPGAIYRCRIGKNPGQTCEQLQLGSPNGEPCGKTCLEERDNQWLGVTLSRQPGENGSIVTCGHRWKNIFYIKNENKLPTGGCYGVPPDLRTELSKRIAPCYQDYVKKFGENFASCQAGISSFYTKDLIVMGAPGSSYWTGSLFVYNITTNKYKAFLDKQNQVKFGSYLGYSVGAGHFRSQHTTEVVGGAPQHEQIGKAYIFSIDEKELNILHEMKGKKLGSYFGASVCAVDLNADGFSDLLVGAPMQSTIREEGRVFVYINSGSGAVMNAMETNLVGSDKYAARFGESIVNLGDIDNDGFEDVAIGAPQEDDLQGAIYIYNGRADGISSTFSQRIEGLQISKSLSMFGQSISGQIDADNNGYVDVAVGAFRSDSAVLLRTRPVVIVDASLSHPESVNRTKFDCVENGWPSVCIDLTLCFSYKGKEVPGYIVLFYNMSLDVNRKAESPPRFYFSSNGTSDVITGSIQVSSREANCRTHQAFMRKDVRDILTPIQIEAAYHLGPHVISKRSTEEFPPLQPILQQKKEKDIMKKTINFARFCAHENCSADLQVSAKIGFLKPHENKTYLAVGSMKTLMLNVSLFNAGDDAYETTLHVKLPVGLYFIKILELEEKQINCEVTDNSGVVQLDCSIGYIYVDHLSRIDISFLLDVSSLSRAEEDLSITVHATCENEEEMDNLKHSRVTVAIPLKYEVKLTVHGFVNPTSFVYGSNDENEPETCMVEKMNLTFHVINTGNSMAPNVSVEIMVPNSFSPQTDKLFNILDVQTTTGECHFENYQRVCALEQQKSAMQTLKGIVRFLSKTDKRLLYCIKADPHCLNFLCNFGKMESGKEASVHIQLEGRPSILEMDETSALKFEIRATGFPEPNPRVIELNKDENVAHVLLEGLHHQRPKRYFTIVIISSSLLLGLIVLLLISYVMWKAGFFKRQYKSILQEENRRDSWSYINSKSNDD
Assay [8] can be described thus: superoxide lowering in aged yeast cells, pilot screen, validation compound set (AID 2706;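 active means superoxide response below 65% of plate, a cut near 3 SD across the whole screen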;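 further: yeast exposed to compound for one week at 30 degrees C before staining; 100% = mean of all compound wells on the same plate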). Particulars: S. cerevisiae aging, superoxide DHE fluorescence; at 10 µM; stronger effect = lower value.
In assay [9] the target is Beta-adrenergic receptor kinase 1 (Homo sapiens) (UniProt P25098). Put plainly: GRK2 binders displacing RNA aptamer, biochemical, validation, human GRK2, bead flow cytometry (AID 488806;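 active means aptamer binding inhibition above 30%, about 3 SD of noise from non-fluorescent compounds; inactive means inhibition at or below 30%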). Particulars: bead-bound GRK2, FAM-aptamer displacement, at 10 µM, stronger effect = higher value.
Sequence of Beta-adrenergic receptor kinase 1 (Homo sapiens) (P25098 whole entry, looked up): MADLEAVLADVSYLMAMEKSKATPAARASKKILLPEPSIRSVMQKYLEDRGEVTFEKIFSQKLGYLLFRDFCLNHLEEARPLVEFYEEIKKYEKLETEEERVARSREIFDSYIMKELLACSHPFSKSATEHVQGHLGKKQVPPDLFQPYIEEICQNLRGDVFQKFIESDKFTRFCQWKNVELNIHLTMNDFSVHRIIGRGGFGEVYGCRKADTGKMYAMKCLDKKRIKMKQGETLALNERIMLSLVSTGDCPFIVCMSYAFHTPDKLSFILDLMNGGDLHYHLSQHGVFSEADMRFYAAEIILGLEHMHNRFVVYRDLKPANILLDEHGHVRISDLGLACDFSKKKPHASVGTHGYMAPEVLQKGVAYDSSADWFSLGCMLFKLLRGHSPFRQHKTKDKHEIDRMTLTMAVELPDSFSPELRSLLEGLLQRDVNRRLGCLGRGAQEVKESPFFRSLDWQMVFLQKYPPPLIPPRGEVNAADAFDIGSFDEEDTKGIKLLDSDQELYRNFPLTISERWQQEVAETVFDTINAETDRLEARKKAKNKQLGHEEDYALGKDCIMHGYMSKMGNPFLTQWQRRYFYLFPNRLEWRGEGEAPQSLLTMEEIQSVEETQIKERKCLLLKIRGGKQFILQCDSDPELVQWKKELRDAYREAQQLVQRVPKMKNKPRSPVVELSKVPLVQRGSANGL
Assay [10] deals with Beta-2 adrenergic receptor (Homo sapiens) (UniProt P07550). Kind of assay: beta2AR agonists driving receptor internalization, pilot screen, cell-based, FAP fluorogen, flow cytometry, validation set (AID 504459;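 active means percent response above 42, roughly 3 SD of non-fluorescent test compounds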;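 further: agonist-driven loss of surface beta2AR via internalization measured by FAP dye flow cytometry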). The note with it: Am2.2-beta2AR cells, FAP surface receptor flow cytometry; at 10 µM; stronger effect = higher value.
Sequence of Beta-2 adrenergic receptor (Homo sapiens) (P07550 whole entry, looked up): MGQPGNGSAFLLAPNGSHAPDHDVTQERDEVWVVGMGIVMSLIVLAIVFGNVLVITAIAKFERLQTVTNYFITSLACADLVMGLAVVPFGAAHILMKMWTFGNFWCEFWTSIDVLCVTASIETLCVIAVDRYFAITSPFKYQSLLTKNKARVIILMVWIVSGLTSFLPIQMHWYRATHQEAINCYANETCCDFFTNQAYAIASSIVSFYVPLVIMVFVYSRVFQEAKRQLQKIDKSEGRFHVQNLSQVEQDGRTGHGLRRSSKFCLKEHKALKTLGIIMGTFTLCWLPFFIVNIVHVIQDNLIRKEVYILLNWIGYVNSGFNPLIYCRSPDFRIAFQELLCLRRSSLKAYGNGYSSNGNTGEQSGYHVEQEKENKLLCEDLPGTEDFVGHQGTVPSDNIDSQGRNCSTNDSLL
Assay [11] has as its target AP-2 complex subunit beta (Homo sapiens) (UniProt P63010). Put plainly: inhibitors of arrestin peptide binding to AP2, pilot screen, biochemical, validation set, GST-AP2 beads, flow cytometry (AID 504541;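 active means inhibition above 54%, about 3 SD of non-fluorescent compounds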;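 further: AP2 carries R879A mutation and is captured from E. coli lysate; bead-bound FITC arrestin peptide fluorescence measuring arrestin peptide binding to AP2; 0% = DMSO wells and 100% = excess unlabeled arrestin peptide control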). The note with it: FITC arrestin peptide, at 10 µM, stronger effect = higher value, AP2 beta2 appendage fragment, R879A mutant.
The nature of assay [12]: yeast V-ATPase proton transport modulators, S. cerevisiae, pHLuorin, HTS validation (AID 504600; in the data active means response above about 15%;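 further: plate controls were DMSO for no effect and reference compound for full effect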). Particulars: S. cerevisiae pHLuorin cytosolic pH, at 10 µM, stronger effect = higher value.
Assay [13] deals with anti-desmoglein-3 scFv antibody binding to human DSG3. Put plainly: inhibitors of anti-DSG3 scFv binding to DSG3, pilot screen, biochemical, validation compound set, bead-based, flow cytometry (AID 588368;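 active means binding below the plate cutoff, the plate median minus 3 SD, with a reading above zero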;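 further: signal is the median channel fluorescence of bead-bound GFP antibody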). The note with it: Protein G beads, DSG3-Fc, scFv-GFP binding, at 10 µM, stronger effect = lower value.
Assay [14] is described as follows: inhibitors of fungal efflux pumps CDR1, CDR2, MDR1, pilot screen, validation compound set, multiplex, phenotypic (AID 588506).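 Further: Nile Red retained in cells so higher fluorescence means more efflux inhibition; 0 = negative control wells and 1 = enniatin B 25 µM full block.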 Particulars: S. cerevisiae pump-expressing triplex, Nile Red efflux flow cytometry; at 10 µM; stronger effect = higher value; the pumps come from Candida albicans.
Assay [15] addresses ATP-binding cassette sub-family B member 6 (Homo sapiens) (UniProt Q9NP58). Kind of assay: ABCB6 transporter inhibitors, pilot screen, K562-ABCB6 cells, flow cytometry, validation set (AID 588550;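 active means inhibition above the screen-wide mean plus 3 SD, about 51%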;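 further: 0% = DMSO wells and 100% = benzethonium chloride 70 µM positive control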). The note with it: K562-ABCB6 porphyrin accumulation, 1 h, at 10 µM, stronger effect = higher value.
Assay [16] is described as follows: promoters of myeloid differentiation in arrested cells, primary screen, cell-based, GFP/MAC1 double positive, flow cytometry, validation set (AID 588685;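 active means differentiation response of at least 50%, scaled between solvent and reference control, from cells with both markers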;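 further: compound exposure lasts four days before antibody staining and flow analysis; 0% = DMSO wells and 100% = 5 µM fulvestrant positive control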). Particulars: ER-HoxA9 marrow cells, stronger effect = higher value, normalized: vehicle 0, fulvestrant 100.

Sequence of AP-2 complex subunit beta (Homo sapiens) (P63010 whole entry, looked up, the tested form may be a part, one chain of several): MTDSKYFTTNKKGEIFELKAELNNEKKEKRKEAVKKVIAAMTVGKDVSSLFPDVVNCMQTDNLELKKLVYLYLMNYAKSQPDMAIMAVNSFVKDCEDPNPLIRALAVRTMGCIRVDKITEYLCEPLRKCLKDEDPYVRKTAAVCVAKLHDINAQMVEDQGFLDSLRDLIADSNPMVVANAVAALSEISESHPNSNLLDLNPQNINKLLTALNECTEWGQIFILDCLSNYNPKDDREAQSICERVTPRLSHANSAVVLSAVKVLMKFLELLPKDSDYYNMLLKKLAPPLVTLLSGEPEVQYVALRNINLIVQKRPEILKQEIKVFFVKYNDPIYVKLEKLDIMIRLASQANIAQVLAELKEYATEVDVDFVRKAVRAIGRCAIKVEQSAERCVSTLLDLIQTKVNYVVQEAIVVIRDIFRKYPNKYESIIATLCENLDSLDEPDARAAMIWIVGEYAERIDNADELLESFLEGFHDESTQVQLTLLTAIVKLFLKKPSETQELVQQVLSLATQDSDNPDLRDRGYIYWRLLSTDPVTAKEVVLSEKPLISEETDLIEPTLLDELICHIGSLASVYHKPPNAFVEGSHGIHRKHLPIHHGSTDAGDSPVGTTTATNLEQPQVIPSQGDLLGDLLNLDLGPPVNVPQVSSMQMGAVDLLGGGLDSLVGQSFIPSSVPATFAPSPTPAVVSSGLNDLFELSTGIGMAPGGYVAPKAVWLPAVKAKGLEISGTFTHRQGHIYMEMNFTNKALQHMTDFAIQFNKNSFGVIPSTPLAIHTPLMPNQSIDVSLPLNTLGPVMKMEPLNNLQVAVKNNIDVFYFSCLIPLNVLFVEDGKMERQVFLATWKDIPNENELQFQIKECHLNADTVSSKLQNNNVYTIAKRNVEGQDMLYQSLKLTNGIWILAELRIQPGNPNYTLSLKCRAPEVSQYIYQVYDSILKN
Sequence of ATP-binding cassette sub-family B member 6 (Homo sapiens) (Q9NP58 whole entry, looked up): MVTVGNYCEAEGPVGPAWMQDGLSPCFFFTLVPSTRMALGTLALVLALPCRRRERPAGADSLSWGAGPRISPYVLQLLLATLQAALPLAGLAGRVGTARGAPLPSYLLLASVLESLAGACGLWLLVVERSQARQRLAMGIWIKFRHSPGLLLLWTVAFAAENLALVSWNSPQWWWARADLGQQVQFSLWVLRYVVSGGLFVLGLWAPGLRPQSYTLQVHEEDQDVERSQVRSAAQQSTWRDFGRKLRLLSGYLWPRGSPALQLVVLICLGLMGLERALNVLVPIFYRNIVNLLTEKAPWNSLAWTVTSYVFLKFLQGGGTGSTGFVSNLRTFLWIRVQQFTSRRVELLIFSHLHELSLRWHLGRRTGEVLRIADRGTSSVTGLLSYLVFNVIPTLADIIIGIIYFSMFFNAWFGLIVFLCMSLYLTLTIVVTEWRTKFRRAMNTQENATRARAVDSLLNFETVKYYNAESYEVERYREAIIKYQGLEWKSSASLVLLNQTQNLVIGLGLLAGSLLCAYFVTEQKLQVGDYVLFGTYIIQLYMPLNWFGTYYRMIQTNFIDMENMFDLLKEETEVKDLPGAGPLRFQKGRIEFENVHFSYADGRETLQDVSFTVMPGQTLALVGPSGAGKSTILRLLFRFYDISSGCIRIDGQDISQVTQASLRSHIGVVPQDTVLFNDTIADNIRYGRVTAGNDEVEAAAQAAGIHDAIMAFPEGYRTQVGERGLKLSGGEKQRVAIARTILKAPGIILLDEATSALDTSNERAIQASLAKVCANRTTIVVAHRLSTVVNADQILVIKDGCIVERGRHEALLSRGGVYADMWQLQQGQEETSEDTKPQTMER

In the case of `COc1ccc2[nH]c(=O)c(CNC3CCCCC3)cc2c1`, the percent of DMSO control GFP in assay [1] is 102% (inactive). Further, the GFP response vs DMSO was 103% (inactive) in assay [2] and 98% (inactive) in assay [4]. Also, the percent response of DMSO control in assay [3] is 106% (inactive). The GFP response, % of DMSO in [5] was 99.9% (inactive). In assay [6], this compound showed a double positive events of 63.6%. Moreover, in assay [6], the vesicle binding response was 244% (inactive). Besides, the inhibition in assay [7] was 11% (inactive); in assay [11], -0.94% (inactive); in [15] it was -1% (inactive). In addition, the superoxide response (% of plate) in assay [8] is 106% (inactive). In [9], the aptamer binding inhibition is 2% (inactive). The response in assay [10] is -1.53% (inactive); in [12], 1.21% (inactive). Also, the binding (% of control) in assay [13] is 95.5% (inactive). Besides, in assay [14], the efflux inhibition (fraction of control) was -0.01 (inactive). Moreover, the differentiation response in assay [16] is 0.24% (inactive).

`Cc1ccc(/C=N/Nc2nc(C(C)(C)C)cs2)o1`: in [1], the percent of DMSO control GFP is 103% (inactive). Further, the values for the GFP response vs DMSO in assay [2] and in assay [4] were 106% (inactive) and 98.2% (inactive), respectively. In [3], the percent response of DMSO control was 95.8% (inactive). In addition, the GFP response, % of DMSO in assay [5] was 97.8% (inactive). The compound also came in with a double positive events in assay [6] of 69.4%. Also, the vesicle binding response in [6] is 302% (inactive). The figures for the inhibition in assay [7], in assay [11] and in [15] were 17.3% (inactive), -1.54% (inactive) and 114% (active), respectively. In addition, the superoxide response (% of plate) in [8] was 80.8% (inactive). For the same compound, the aptamer binding inhibition in [9] was 5% (inactive). In addition, the response in [10] was 4.35% (inactive); in [12], 6.19% (inactive). The binding (% of control) in assay [13] is 102% (inactive). Besides, the efflux inhibition (fraction of control) in assay [14] was 0.51 (active). For the same compound, the differentiation response in assay [16] was 7.2% (inactive).

Turning to `CCn1cc(CN2N=C(C)CC2c2ccccc2)c(C)n1` (stereo not given), in [1], the percent of DMSO control GFP was 95.6% (inactive). Moreover, the GFP response vs DMSO is 120% (inactive) in assay [2] and 116% (inactive) in [4]. Also, the percent response of DMSO control in assay [3] is 92.9% (inactive). In assay [5], the GFP response, % of DMSO is 97.2% (inactive). In assay [6], this compound had a double positive events of 60.6%. In addition, the vesicle binding response in assay [6] was 87.5% (inactive). The inhibition in [7] was -7.25% (inactive); in [11], -1.16% (inactive); in assay [15], 3% (inactive). Further, the superoxide response (% of plate) in [8] was 106% (inactive). The aptamer binding inhibition in [9] was 3% (inactive). The response was 7.08% (inactive) in assay [10] and 1.03% (inactive) in assay [12]. In addition, in [13], the binding (% of control) was 103% (inactive). In addition, the efflux inhibition (fraction of control) in [14] was -0.28 (inactive). The differentiation response in assay [16] was -29.6% (inactive).

In the case of `CCCCNc1ccc(C(=O)OCCN(C)C)cc1`, in assay [1], the percent of DMSO control GFP is 101% (inactive). For the same compound, the GFP response vs DMSO in assay [2] is 109% (inactive); in [4] it was 103% (inactive). For the same compound, in [3], the percent response of DMSO control is 98.9% (inactive). In addition, in [5], the GFP response, % of DMSO is 97.3% (inactive). This compound also showed a double positive events in [6] of 63.6%. For the same compound, the vesicle binding response in assay [6] was 212% (inactive). Moreover, the inhibition in assay [7] is 5.77% (inactive); in assay [11], 5.38% (inactive); in assay [15], 15% (inactive). Also, the superoxide response (% of plate) in assay [8] is 106% (inactive). In addition, in [9], the aptamer binding inhibition was -1% (inactive). Moreover, the response in assay [10] was -12.7% (inactive); in assay [12], -3.28% (inactive). Also, in assay [13], the binding (% of control) is 101% (inactive). The efflux inhibition (fraction of control) in assay [14] was -0.01 (inactive). Further, in assay [16], the differentiation response is 19.8% (inactive).

In the case of `CC(=O)N1CCN(c2ccc(OC[C@H]3CO[C@](Cn4ccnc4)(c4ccc(Cl)cc4Cl)O3)cc2)CC1`, the percent of DMSO control GFP in assay [1] is 105% (inactive). Also, the GFP response vs DMSO in assay [2] was 108% (inactive); in assay [4] it was 109% (inactive). Moreover, the percent response of DMSO control in assay [3] is 111% (inactive). In assay [5], the GFP response, % of DMSO is 111% (inactive). Also, the double positive events in assay [6] turned out to be 63.3%. Moreover, the vesicle binding response in assay [6] was 188% (inactive). Moreover, the inhibition in [7] was 4.27% (inactive); in [11], 6.3% (inactive); in assay [15] it was -9% (inactive). Also, the superoxide response (% of plate) in [8] was 100% (inactive). The aptamer binding inhibition in [9] was -2% (inactive). Moreover, the response in [10] is 0.01% (inactive); in assay [12] it was -2.33% (inactive). Moreover, the binding (% of control) in assay [13] is 98.1% (inactive). Also, the efflux inhibition (fraction of control) in [14] is 0.59 (active). For the same compound, the differentiation response in assay [16] was -10.4% (inactive).

The values are drawn from PubChem BioAssay.
